# Experimental data published in PubChem BioAssay (NCI).
# The panel holds about 83,000 compounds, 20% with a hit somewhere; the sample as a whole holds those more often.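 Treatment: one concentration, 48 hours, 96-well format. Scoring: percent growth, with anything below 10 considered active.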 Unmarked numbers belong to inactive results. Activity calls are given as the source filed them.
# Key:
# Assay in all cases: NCI-60 one-dose screen, 48 h (100 = growth as untreated, 0 = no growth, -100 = all killed)
# Conditions in all cases: 10 µM
# [1] = system: NCI-H23 lung
# [2] = system: NCI-H226 lung
# [3] = system: NCI-H322M lung
# [4] = system: HOP-62 NSCLC
# [5] = system: NCI-H460 lung
# [6] = system: NCI-H522 lung
# [7] = system: A549/ATCC NSCLC
# [8] = system: 786-0 renal
# [9] = system: COLO 205 colon
# [10] = system: DU-145 prostate
SMILES,growth [1],growth [2],growth [3],growth [4],growth [5],growth [6],growth [7],growth [8],growth [9],growth [10]
CCOC1(OCC)OC(c2ccccc2)=C(C#N)C(/C=C\c2ccccc2)C1(OCC)OCC (stereo not drawn),82.4%,81.2%,84.3%,91.5%,81.8%,82.3%,82.5%,87.4%,88.9%,89.7%
O=C(N/N=C/c1ccccc1O)C(O)(c1ccccc1)c1ccccc1,64.1%,71.1%,46%,59%,27.4%,27.9%,52.8%,61.7%,35.5%,59.9%
COc1cc(-c2cc(/C=C3\C(=O)Nc4ccc(Cl)cc43)[nH]n2)cc(OC)c1OC,38.3%,58.2%,51.5%,44.6%,38%,20.2%,40.4%,61.6%,11.4%,
COc1ccc(C(=O)/C=C/c2cc(-c3cc(OC)c(OC)c(OC)c3)n[nH]2)cc1,87.3%,53.3%,-6.79% (active),17.6%,2.79% (active),-0.12% (active),34.5%,10.4%,30.5%,26.3%
COc1ccc(Cn2c(C(N)=O)cc3c2-c2nc(N)ncc2CCC3)cc1,106%,98.6%,89.1%,100%,97.7%,103%,93.7%,101%,101%,99.4%
Nc1c(C(=O)Nc2cccc(F)c2)sc2nc3c(cc12)C(=O)CCC3,41.6%,64.6%,58.8%,69.3%,11.5%,5.31% (active),27.6%,51.6%,-3.2% (active),-12.7% (active)
COc1cc2c(cc1OCCCN1CCN(c3ncnc4ccccc34)CC1)N=CC1CCCN1C2=O (stereo not drawn),-8.7% (active),-50.1% (active),-3.85% (active),4.07% (active),8.4% (active),-37.7% (active),-2.44% (active),7.51% (active),-42% (active),
CN(C)CCCn1c(=O)c2ccccc2c2cnc3[nH]ccc3c21,13.8%,-0.537% (active),9.79% (active),-1.44% (active),-6.21% (active),-38.9% (active),1.69% (active),15.2%,-31.3% (active),-0.745% (active)
COc1ccc(-c2nc3sc(-c4ccc(OC)cc4)c(-c4ccc(OC)cc4)n3c2/C=C/c2ccc(C(C)C)cc2)cc1,95.6%,90.9%,96.5%,95.1%,101%,76.5%,95.2%,99.2%,107%,115%
CC1CN(Cc2ccccc2)C(=O)NC1=O (stereo not drawn),110%,106%,122%,105%,109%,91.8%,103%,112%,108%,
CCCCCCCCCCCCC1C/C=C\CCCC(=O)O1 (stereo not drawn),91.1%,167%,108%,106%,109%,98.1%,80.7%,98.4%,113%,130%
Cc1cs/c(=N\NC(=O)c2cc(-c3cc4ccccc4o3)nn2-c2ccccc2)n1-c1ccccc1,85.9%,91.3%,93.5%,97.9%,97.1%,86.4%,88.4%,91.4%,98.3%,
COc1cc(Nc2ncnc(Nc3ccc4c(n3)NC(=O)C(C)(C)O4)n2)cc(OC)c1OC,25.5%,-27.7% (active),4.97% (active),13.6%,12.1%,-11.6% (active),-23.1% (active),8.87% (active),-2.65% (active),18.8%
COc1ccc(C2=NN(C(=O)c3ccc(S(C)(=O)=O)cc3)C(c3ccc(OC)c(OC)c3)C2)c(OC)c1 (stereo not drawn),104%,85.5%,93.9%,74.4%,107%,86.6%,91.7%,99.8%,111%,98%
O=C(Nc1ccc(Cl)c(Cl)c1)Nc1c(Oc2ccc(Cl)c(Cl)c2)ccc(Cl)c1S(=O)(=O)O,39.5%,66%,50.8%,49.4%,9.02% (active),-1.66% (active),37%,35%,-13.9% (active),21.1%
CCCCCCCNc1nc(C=O)ncc1-c1ccc(C(F)(F)F)cc1,99.8%,98%,84.4%,101%,103%,80.1%,96.4%,97%,95.8%,106%
COc1cc2c(cc1OCCCCCCN1CCN(CC(=O)Nc3ccc(Cl)cc3C(=O)c3ccccc3Cl)CC1)N=CC1CCCN1C2=O (stereo not drawn),-56.1% (active),-82% (active),-97.8% (active),-77.9% (active),-30.5% (active),-69% (active),-93% (active),-85.4% (active),-60.1% (active),
Clc1nc(Cl)c2c(ncn2C/C=C\Cn2cnc3c(Cl)nc(Cl)nc32)n1,-15.8% (active),-80.1% (active),8.09% (active),11.2%,0.846% (active),-70.6% (active),-79.4% (active),-4.46% (active),-51.5% (active),
N#Cc1cc(-c2cc3ccccc3o2)oc1N,11.4%,17.4%,2.76% (active),20%,9.76% (active),-4.4% (active),-5.69% (active),11.7%,12.9%,
COc1ccc(-c2nc(-c3nc4cc(Cl)c(Cl)cc4[nH]3)c3ccccn23)cc1,67.5%,44.5%,48.4%,-11.7% (active),41.5%,55.9%,16.8%,0.945% (active),88.4%,47.5%
COc1ccc(-c2nc3sc(-c4ccccc4)c(-c4ccccc4)n3c2/C=C/C(=O)c2ccccn2)cc1,97.4%,84%,112%,134%,87%,6.21% (active),87.7%,98.7%,76.4%,96.7%
CCCN(CCC)CCC(O)c1cc2c(c3ccccc13)CCCC2 (stereo not drawn),79.8%,81.1%,99.1%,79.4%,98.9%,74.2%,92.3%,84.3%,77%,106%
O=C(Nc1cccc(-n2cc(-c3ccncc3)c(-c3cc(O)cc(Cl)c3)n2)c1)c1cc(C(F)(F)F)cc(C(F)(F)F)c1,42.7%,96%,74.1%,58.3%,19.9%,17.8%,27.3%,55.1%,38.7%,62.1%
O=C(N/N=C/c1cc2ccccc2c2ccccc12)c1cc(O)c(O)c(O)c1,70.2%,95.6%,74.6%,54.5%,88.1%,-41.3% (active),94.4%,82.6%,72.7%,75.8%
Cc1nc2ccc(CN(C)c3ccc(C(=O)N[C@@H](CCC(=O)O)C(=O)O)s3)cc2c(=O)[nH]1,54.9%,56.1%,85.9%,28.6%,29.1%,71.9%,60%,18.3%,58.5%,52.6%
